This is part of a sample that, as a whole, favours compounds with a hit. Of some 83,000 tested, about 20% had one in any assay.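 Plates (96-well) were seeded with cells, treated with compound at one concentration, and incubated for 48 hours before percent growth was determined.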 Unmarked numbers belong to inactive results. Activity calls are given as the source filed them. Rule for the calls: active = growth percent below 10; inactive = the rest.
What follows are compounds tested on HL-60(TB) leukemia (assay: NCI-60 one-dose screen, 48 h (100 = growth as untreated, 0 = no growth, -100 = all killed)). Conditions: 10 µM unless noted.

Row | SMILES | growth
1 | C#CCOc1cccc(-c2ncnc3cc(NC(=O)C=C)ccc23)c1 | 16.9%
2 | O=C1c2c(c3c4cc(Br)ccc4[nH]c3c3ccc4ccccc4c23)C(=O)N1O | 116%
3 | Cc1c(F)cccc1NC(=O)c1sc2nc3c(cc2c1N)CCCCC3 | 6.49% (active)
4 | CNCCOc1nc2c3cnccc3cc(-c3cc(OC)c(OC)c(OC)c3)c2c2ccncc12 | -25.8% (active)
5 | N#Cc1c(N2CCOCC2)nc2sc3cc(Cl)ccc3n2c1=N | 107%
6 | Cc1cn(C2CCCCC2)c(=O)[nH]c1=O | 96.7%
7 | N#CCCCCCCCCCCC#N | 98.7%
8 | C=C(C)[C@@H]1C/C=C(/C=O)CC[C@@H]2O[C@@]2(C)CC/C=C(\C)CC1 | 162%
9 | COC(=O)[C@@H]1[C@H](O)[C@H](C)[C@H](O)[C@H](C)/C=C\C=C(C)C(=O)Nc2c(C)c(OC(C)=O)c3c(c2O)C(=O)C(C)=C2OCOC(=C23)C(C)=C[C@@](C)(O)[C@H](O)[C@@H](C)[C@H]1OC(C)=O | 119%
10 | CC(CNc1nc(Nc2ccc(Cl)c(Cl)c2)nc(C(Cl)(Cl)Cl)n1)N(C)C (stereo not given) | -21% (active)
11 | CCOC(=O)c1c2c(c(C)n1Cc1ccccc1)-c1nc(N)ncc1CC2 | 96.2%
12 | O=C1Nc2c(C(=O)O)cccc2/C1=N/c1n[nH]c(=S)s1 | 79.7%
13 | O=c1oc2ccc(Cl)cc2c(=O)n1-c1ccc(F)cc1F | -28.8% (active)
14 | CN1CCN(CCCOC(=O)c2c3c(n4ccccc24)C(=O)c2ncccc2C3=O)CC1 | 30%
15 | O=C(C[n+]1cccc(Br)c1)c1ccc2c(c1)CCCC2 | 83.6%
16 | COc1cc(/C=C2\CCCC3=C2NC(C)=NC3c2cc(OC)c(OC)c(OC)c2)cc(OC)c1OC (stereo not given) | -4.1% (active)
17 | C=C(C)[C@@H]1CC[C@]2(C=NCCCNCCCCNCCCN)CC[C@]3(C)[C@H](CC[C@@H]4[C@@]5(C)CCCNC(C)(C)[C@@H]5CC[C@]43C)[C@@H]12 | 89.6%
18 | Cc1c(CC(=S)N2CCOCC2)nnn1-c1cccc(C(F)(F)F)c1 | 100%
19 | Nc1cccc(Cl)c1N | 79%
20 | COC(=O)c1[nH]nc(OC)c1C1(C(C#N)c2nc3ccccc3s2)CCCc2ccccc21 (stereo not given) | 79.8%

Row | SMILES | growth
21 | Cc1ccc(O)c(NC(=O)c2cccc(Nc3ccnc(C(F)(F)F)c3)c2)c1 | -11.8% (active)
22 | O=c1c2c3c(sc2n2c(CCl)nnc2n1Cc1ccccc1)CCCC3 | -59.8% (active)
23 | C[C@H]1[C@H](OC(=O)CCC(=O)O)O[C@@H]2O[C@]3(C)CC[C@H]4[C@H](C)CC[C@@H]1[C@@]24OO3 | -30.5% (active)
24 | OCCN(CCO)C(=S)S | 104%
25 | O=C(Nc1cccc(Oc2nnc(Cl)c3ccccc23)c1)Nc1ccc(Cl)c(C(F)(F)F)c1 | -16.7% (active)
26 | COc1cc(/C=C/C(=O)c2ccccc2O)ccc1OCCCOc1cc2c(cc1OC)C(=O)N1CCC[C@H]1C=N2 | -27.4% (active)
27 | O=C1NC(SCc2ccc(F)cc2)=N/C1=C/c1cccc(OCc2ccc(Cl)cc2)c1 | 61.5%
28 | COC(=O)/C(CCC=C(C)C)=C1\[C@@H](OC(C)=O)C[C@@]2(C)[C@H]1C[C@@H](O)[C@H]1[C@@]3(C)CC[C@H](NCCO)[C@@H](C)[C@@H]3CC[C@@]12C | 96.4%
29 | COc1ccc(-c2ccc(-c3ccc(C(=N)N)cn3)s2)cc1 | -37.1% (active)
30 | COc1cc(/C=C/C(=O)/C=C/c2cc(OC)c3c(c2OC)OCO3)c(OC)c2c1OCO2 | 27.2%
31 | Cc1ccc(/C=N/NC(=O)CSc2nc3ccccc3c(=O)n2Cc2ccc(S(N)(=O)=O)cc2)cc1 | 97.8%
32 | CCC(OC(=O)CC(C)C)c1ccccc1 (stereo not given) | 102%
33 | NC(=O)c1nc2c([nH]c1=O)CCCC2 | 101%
34 | COc1cc(-c2csc(NC(=O)c3cc(F)cc(C(F)(F)F)c3)n2)cc(OC)c1OC | 14%
35 | CCN(CC)CCOC(=O)Nc1ccccc1Cl | 102%
36 | Clc1ccc(-c2noc(/C=C\c3ccccc3)n2)cc1 | 94%
37 | COc1cc(Cn2cc(F)c(=O)[nH]c2=O)cc(OC)c1 | 104% [50 µM]
38 | Clc1ccc2c(NCCCNc3nccc(Nc4ccc(Br)cc4)n3)ccnc2c1 | -69.2% (active)
39 | O=C(N/N=C1\SCC(=O)N1c1ccccc1)c1cc(-c2cc3ccccc3o2)nn1-c1ccccc1 | 112%
40 | O=C(O)CN1C(=O)CCC1=O | 134%

From PubChem BioAssay (NCI)
